Data taken from PubChem BioAssay AID1159580 (chemical genetic matrix, 2015).
About 2,000 (36%) of roughly 5,500 compounds were called active. Another 18% or so got no clear call; they are omitted. Rule as the data show it: active = normalized growth mostly below about 0.91 (no sharp cut-off); inconclusive = no clear call, values can overlap the other calls; inactive = mostly above about 0.92. The list shows a part of the results.

Assay: chemical genetic growth profiling, strain panel (AID 1159580);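 also: tested at 20 µM; growth read once vehicle control cultures reached saturation at 30 °C; 1 = growth at the plate median or of vehicle wells; lower values mean less growth of the strain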
Conditions: growth OD
[1] = S. cerevisiae deletion strains, locus YAL013W, strain DEP1, hits give low values
[2] = S. cerevisiae deletion strains, locus YBR229C, strain ROT2, hits give low values
[3] = S. cerevisiae deletion strains, locus YDL101C, strain DUN1, hits give low values
[4] = S. cerevisiae deletion strains, locus YDR150W, strain NUM1, hits give low values
[5] = S. cerevisiae deletion strains, locus YEL061C, strain CIN8, hits give low values
[6] = S. cerevisiae deletion strains, locus YGR078C, strain PAC10, hits give low values
[7] = S. cerevisiae deletion strains, locus YGR229C, strain SMI1, hits give low values
[8] = S. cerevisiae deletion strains, locus YHR030C, strain SLT2, hits give low values
[9] = S. cerevisiae deletion strains, locus YHR087W, strain rtc3, hits give low values
[10] = S. cerevisiae deletion strains, locus YJR043C, strain POL32, hits give low values
[11] = S. cerevisiae deletion strains, locus YJR075W, strain HOC1, hits give low values
[12] = S. cerevisiae deletion strains, locus YKL190W, strain CNB1, hits give low values
[13] = S. cerevisiae deletion strains, locus YLR039C, strain RIC1, hits give low values
[14] = S. cerevisiae deletion strains, locus YLR058C, strain SHM2 (second series), hits give low values
[15] = S. cerevisiae deletion strains, locus YLR085C, strain ARP6, hits give low values
[16] = S. cerevisiae deletion strains, locus YLR262C, strain YPT6, hits give low values
[17] = S. cerevisiae deletion strains, locus YML094W, strain GIM5, hits give low values
[18] = S. cerevisiae deletion strains, locus YMR219W, strain ESC1, hits give low values
[19] = S. cerevisiae deletion strains, locus YMR263W, strain SAP30, hits give low values
[20] = S. cerevisiae deletion strains, locus YNL153C, strain GIM3, hits give low values
[21] = S. cerevisiae deletion strains, locus YNL298W, strain CLA4 (second series), hits give low values
[22] = S. cerevisiae deletion strains, locus YNL322C, strain KRE1, hits give low values
[23] = S. cerevisiae deletion strains, locus YNR030W, strain Alg12, hits give low values
[24] = S. cerevisiae deletion strains, locus YOL006C, strain TOP1, hits give low values
[25] = S. cerevisiae deletion strains, locus YPL055C, strain LGE1, hits give low values
[26] = S. cerevisiae deletion strains, locus YPL241C, strain CIN2, hits give low values
[27] = S. cerevisiae deletion strains, locus YPR135W, strain CTF4, hits give low values
[28] = S. cerevisiae strains, strain wild type, hits give low values
[29] = S. cerevisiae deletion strains, locus YMR307W, strain GAS1, hits give low values

Measured: normalized growth

COc1ccccc1N=C1SCC(=O)N1Cc1ccco1
inactive: [1] 0.993 | [2] 0.99 | [3] 0.983 | [4] 0.9 | [5] 0.989 | [6] 0.981 | [7] 1 | [8] 0.956 | [9] 0.989 | [10] 0.977 | [11] 0.978 | [12] 0.997 | [13] 0.989 | [14] 0.99 | [15] 0.968 | [16] 0.998 | [17] 0.972 | [18] 0.989 | [19] 0.987 | [20] 0.987 | [21] 0.997 | [22] 0.985 | [23] 0.998 | [24] 0.951 | [25] 0.969 | [26] 1.01 | [27] 0.939 | [28] 1

S=c1[nH]nc(-c2ccco2)n1-c1ccc2c(c1)OCCO2
inactive: [1] 0.998 | [2] 0.985 | S. cerevisiae deletion strains, locus YCL061C, strain MRC1, hits give low values 0.994 | [3] 0.989 | S. cerevisiae deletion strains, locus YDL134C, strain PPH21, hits give low values 0.991 | [4] 1.02 | [5] 1.02 | [6] 0.979 | [8] 1.05 | [9] 0.983 | [10] 0.987 | [11] 0.985 | [12] 0.989 | [13] 0.972 | [14] 0.98 | [15] 0.994 | [16] 0.991 | [17] 1 | [18] 0.991 | [19] 1.02 | [29] 1.05 | [20] 0.993 | [21] 1.01 | [22] 0.988 | [23] 1.01 | [24] 0.978 | [25] 0.971 | [26] 1 | [27] 1.06 | [28] 0.979

COc1ccc(-n2c(SCc3ccc(Br)cc3)nnc2-c2ccco2)cc1
inactive: [1] 0.972 | [2] 1 | [3] 1 | [4] 0.962 | [5] 1.01 | [6] 0.987 | [7] 0.978 | [8] 0.79 | [9] 0.996 | S. cerevisiae deletion strains, locus YJL187C, strain SWE1, hits give low values 1.01 | [10] 0.98 | [11] 0.969 | [13] 0.803 | [14] 0.989 | [15] 0.947 | [17] 0.993 | [18] 0.993 | [19] 0.989 | [29] 0.893 | [20] 0.996 | [21] 0.917 | [22] 0.984 | [23] 0.966 | [24] 0.889 | [25] 0.976 | [26] 0.986 | [27] 0.844
active: [16] 0.803
